In the library only some 3.5% were active in any assay of this set; here they are far more common.
FBW7 activator = FBW7 E3 ligase activators, primary screen, biochemical, AlphaScreen, human | AlphaScreen FBW7–phospho-cyclin E peptide binding, activator screen | 650,000 compounds, 0.13% hits | F-box/WD repeat-containing protein 7 (Homo sapiens), Q969H0 | AID 1259310, 2017 | normalized activity (activation), % at 26.1 µM; in the data active = normalized activity above about 1.9%;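 note: purified mutant Fbw7 with reduced substrate affinity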
MITF inh = MITF inhibitors, primary screen, biochemical, AlphaScreen, human; 650,000 compounds, 0.91% hits; inhibition, % at 2.6 µM; Microphthalmia-associated transcription factor (Homo sapiens), O75030; AlphaScreen MITF homodimerization, bead proximity signal; in the data active = inhibition above about 50%;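 note: 0% = vehicle wells with protein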
TEAD-YAP inh = TEAD-YAP interaction inhibition, primary screen, TEAD-YAP interaction inhibitor project, luminescence, HEK-TIYL cells; TEAD-Gal4/YAP UAS-luciferase luminescence; inhibition, % at 9.12 µM; 640,000 compounds, 1.4% hits; in the data active = inhibition above about 32%;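 note: 0% = median of test compound wells and 100% = reference inhibitor wells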
GPR151 activ = activators of human GPR151, primary screen, cell-based, PathHunter beta-arrestin, luminescence; G-protein coupled receptor 151 (Homo sapiens), Q8TDV0; PathHunter beta-arrestin GPR151 cells; activation, % at 11.2 µM; 650,000 compounds, 1% hits; in the data active = activation above about 4.9%;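 note: 0% = median of compound wells and 100% = cells with positive control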
Target sequence (Q8TDV0 whole entry, looked up): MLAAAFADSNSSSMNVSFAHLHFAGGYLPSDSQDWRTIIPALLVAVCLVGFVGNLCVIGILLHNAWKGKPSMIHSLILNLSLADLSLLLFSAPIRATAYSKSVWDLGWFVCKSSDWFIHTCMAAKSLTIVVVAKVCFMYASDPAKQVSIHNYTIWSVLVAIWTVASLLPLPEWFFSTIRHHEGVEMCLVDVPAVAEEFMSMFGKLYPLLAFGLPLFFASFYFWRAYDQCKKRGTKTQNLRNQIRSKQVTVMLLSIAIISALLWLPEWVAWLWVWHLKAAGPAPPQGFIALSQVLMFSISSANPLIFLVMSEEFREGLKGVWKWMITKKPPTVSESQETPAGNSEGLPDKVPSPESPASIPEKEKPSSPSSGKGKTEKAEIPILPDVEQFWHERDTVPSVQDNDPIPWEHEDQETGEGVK
Active calls of the source: *.

SMILES | FBW7 activator | MITF inh | TEAD-YAP inh | GPR151 activ
O=C(Cc1n[nH]c(=O)[nH]c1=O)N/N=C/c1cccc([N+](=O)[O-])c1 | 0.2 | -5.8 | -2.9 | 1.3
O=C(CSc1nnc(-c2cccc([N+](=O)[O-])c2)n1-c1ccccc1)Nc1nccs1 | -0.1 | -8.0 | 44.4* | 0.2
Cc1cc(C)c2c3c(sc2n1)C(=O)N(Cc1ccco1)CC(=O)N3 | -0.1 | 6.0 | -3.7 | 0.1
CC(=O)Nc1nc(-c2ccc(Cl)cc2Cl)cs1 | 0.1 | -4.0 | 50.0* | 1.4
COCCOC(=O)c1[nH]c2c(c1C)C(=O)CC(c1ccc(F)cc1)C2 (centres undefined) | 0.1 | 6.6 | 35.2* | -0.4
CCCCCCC(=O)Oc1ccc2cc(OC(=O)CCCCCC)ccc2c1 | 0.1 | 0.9 | -2.1 | -0.4
O=C(COc1ccc(Br)cc1Cl)Nc1ncn[nH]1 | -0.3 | -5.9 | 46.2* | -1.2
CC(C)C(=O)Nc1nnc(Cc2cccc(Br)c2)s1 | 0.3 | 12.0 | 3.0 | 1.7
COc1ccc(C(=O)Nc2ccc(S(=O)(=O)Nc3nccnc3OC)cc2)c(OC)c1 | 0.2 | 25.7 | -0.5 | -0.6
CN(Cc1ccno1)C(=O)CCC1(Cc2ccc3ccccc3c2)CCC(=O)N1 (centres undefined) | 0.0 | 16.1 | 1.4 | 1.9
COc1ccc(-c2noc(CC(=O)Nc3cc(C)on3)n2)cc1 | -0.1 | 9.2 | 2.4 | 0.5
COc1ccc(-n2nnnc2SCC(=O)Nc2ccc(NC(C)=O)cc2)cc1OC | -0.1 | -0.9 | 6.8 | 1.9
COC(=O)C1=CN(Cc2ccc(Cl)cc2)C=C(C(=O)OC)C1c1ccccc1OC(C)C | 2.1* | -9.1 | -2.5 | -0.3
Cc1ccccc1NC(=O)CSC1=C(C#N)C(c2ccco2)C2=C(CCCC2=O)N1 (centres undefined) | 0.1 | 12.5 | 45.0* | 0.3
Cc1cc(C)n(CC(O)Cn2c(C)c(C)c3ccccc32)n1 (centres undefined) | -0.3 | 52.8* | -4.8 | -0.2
COc1ccccc1CN1CCc2nnc(C(NS(C)(=O)=O)C(C)C)n2CC1 (centres undefined) | -0.1 | 4.6 | -14.7 | 0.8
COC(=O)C1=C(C)N(Cc2ccccc2)C(=O)/C1=C\c1ccc(C(=O)OC)cc1 | 0.0 | -1.3 | -7.3 | -1.6
COCCN(CC(=O)NC1CCCCC1)C(=O)/C=C/C(=O)c1ccc(OC)cc1O | 0.0 | -1.8 | 49.5* | 1.9
COc1cccc(NC(=S)N(CCCN2CCCC(C)C2)Cc2ccco2)c1 (centres undefined) | 0.0 | -16.6 | 1.5 | -0.1
CCOC(=O)N1CCN(c2c(NC3CCCCC3)c(=O)c2=O)CC1 | 0.1 | 9.7 | 1.3 | -0.1
CCOc1ccc(/C=C(/C#N)C(=O)Nc2ccc(O)cc2)cc1OCC | -0.1 | -2.0 | 15.2 | 0.4
Cc1nc(NC(=O)c2sc3ccccc3c2Cl)sc1C | 0.3 | 7.4 | 86.6* | -7.6
O=C1/C(=C/c2ccco2)SC(=S)N1c1cccnc1 | -0.5 | 68.3* | -11.5 | -2.0
FC(F)(F)c1cccc(-c2cnc3ccc(NCCCN4CCOCC4)nn23)c1 | 1.9* | 6.8 | 15.6 | 0.3
CCOc1ccccc1NC(=O)C(=O)N/N=C/c1cccc(OC)c1O | -1.6 | 23.1 | 79.2* | 1.6
SMILES | FBW7 activator | MITF inh | TEAD-YAP inh | GPR151 activ
CC(C)(C)C(=O)N1CCC[C@@H](Cn2nc(-c3cccs3)ccc2=O)C1 | 0.2 | 11.5 | 66.1* | 0.1
O=[N+]([O-])c1ccc(S(=O)(=O)Nc2cccc3ccccc23)cc1 | -0.1 | 17.2 | 12.1 | -0.3
O=C(N/N=C/c1ccc(O)c2ncccc12)c1cccc(Br)c1 | -0.3 | 103.3* | 37.9* | -0.3
COc1ccccc1N=C(NN)c1ccc2ccccc2n1 | 0.0 | 9.8 | -32.5 | -0.3
O=C(COC(=O)c1ccccc1F)Nc1ccc2c(c1)OCO2 | -0.1 | 9.4 | 7.6 | 0.5
Cc1cccc(C(=O)Nc2sc3c(c2C(=O)O)CCC3)c1 | 0.1 | 46.4 | 65.8* | -9.8
COc1ccc(S(=O)(=O)N/N=C(/C)c2ccc(Cl)cc2)cc1 | -0.1 | -6.7 | -6.5 | -0.4
Clc1ccc(CN2CCC(N3CCCCC3)CC2)cc1 | 0.1 | -11.9 | -2.4 | 0.8
COc1ccc(C2=NN(CC(=O)N3CCN(c4ccccc4)CC3)C(=O)CC2)cc1 | 0.0 | 11.5 | 6.5 | 0.0
CCOc1ccc(NC(=O)c2cc(OC)c(OC)c(OC)c2)cc1 | -0.3 | -1.7 | 54.6* | 1.1
CCCOc1ccc(OCC(=O)c2[nH]c(C)c(C(C)=O)c2C)cc1 | 0.1 | 14.9 | 29.7 | 0.1
OCC1CCCN1c1nc(NCCc2ccc(O)cc2)c2ncn(-c3ccccc3)c2n1 (centres undefined) | -0.2 | 2.6 | 43.4* | -1.2
CCOCCOC(=O)c1[nH]c2c(c1C)C(=O)CC(c1cc(OC)c(OC)c(OC)c1)C2 (centres undefined) | -0.3 | -3.4 | 42.2* | 1.9

Source: PubChem
